Assay results as given in PubChem BioAssay (EPA / NIEHS).
Calls of active or inactive are those of the source. The calls were made as follows: active = hit-call score of the fitted dose curve at least 0.9, where 1 is the maximum; inactive = score below 0.9.

Assay: Tanguay_ZF_120hpf_ANY: Oregon State University Tanguay Lab 120 Hour Post-fertilization zebrafish Assay for Any Mortality and Malformation (AID 2284404)
Method: Tanguay_ZF_120hpf is a whole embryo, multiplexed endpoint assay using zebrafish larvae exposed for 120 hours post fertilization on a 96-well plate.Tanguay_ZF_120hpf_ANY is one of one assay component(s) measured or calculated from the Tanguay_ZF_120hpf assay. It is designed to make measurements of developmental malformations and mortality as detected with brightfield microscopy and combines scoring from 13 other assay components measuring more specific morphologies.Data from the assay component Tanguay_ZF_120hpf_ANY was analyzed into 1 assay endpoints. This assay endpoint, Tanguay_ZF_120hpf_ANY, was analyzed in the positive analysis fitting direction relative to DMSO as the negative control and baseline of activity. Using a type of morphology reporter, gain-of-signal activity can be used to understand changes in developmentals as they relate to the whole embryo. To generalize the intended target to other relatable targets, this assay endpoint is annotated to the zebrafish development intended target family, where the subfamily is embryonic morphogenesis and mortality.
Zebrafish husbandry: Tropical 5D wild-type adult zebrafish were housed in at an approximate density of 1000 per 100 gallon tank at the Sinnhuber Aquatic Research Laboratory, Oregon State University, Corvallis, OR. Each tank was kept at standard laboratory conditions of 28C on a 14-h light/10-h dark photoperiod in fish water consisting of reverse osmosis water supplemented with a commercially available salt (Instant Ocean). Spawning funnels were placed into the tanks the night prior, and embryos were collected and staged. To increase bioavailability, the chorion was enzymatically removed using pronase (63.6mg/ml, >/= 3.5U/mg, Sigma-Aldrich: P5147) at 4 hours post fertilization (hpf) using a custom automated dechorionator.Chemical exposures: Six hpf dechorionated embryos were placed 1 embryo per well in a 96-well plate prefilled with 90 ul of EM using automated embryo placement systems (AEPS). Ten microliters of each row of dilution plate 2 was added to 2 exposure plates. The final DMSO concentration used was 0.64% (vol/vol). Thirty-two embryos were also exposed to 5uM trimethyltin chloride (positive control). Plates were sealed to prevent evaporation and foil covered to reduce light exposure and kept in a 28C incubator. Embryos were statically exposed until 120 hpf. At 24 hpf, embryos were assessed for photomotor response using a custom photomotor response analysis tool (PRAT) and for developmental toxicity endpoints (MO24: mortality at 24 hpf, DP: developmental progression, SM: spontaneous movement, and NC: notochord distortion). At 120 hpf, locomotor activity was measured using Viewpoint Zebralab and assessed for 13 endpoints. Zebrafish acquisition and analysis program (ZAAP), a custom program designed to inventory, acquire, and manage zebrafish data, was used to collect developmental endpoints as either present or absent (i.e., binary responses were recorded). If mortality occurred for an embryo (at either 24 or 120 hpf), the non-mortality endpoints were not measured.

Row | SMILES | outcome | AC50
1 | NC(=O)C(F)(F)C(F)(F)F | inactive | –
2 | OCC(F)(F)OC(F)(F)C(F)(F)OC(F)(F)C(F)(F)OC(F)(F)CO | – | 18 µM (active)
3 | COC(=O)C(F)(F)C(F)(F)OC(F)(C(F)(F)F)C(F)(F)OC(F)=C(F)F (centres undefined) | – | 22.2 µM (active)
4 | O=C(O)C(F)(F)OC(F)(F)C(F)(F)OC(F)(F)C(=O)O | inactive | –
5 | FC(F)(F)C(F)(C(F)(F)F)C(F)(F)C(F)(F)CC1CO1 (centres undefined) | inactive | –
6 | C=CC(=O)OCC(F)(F)C(F)F | – | 23.3 µM (active)
7 | O=C(O)C(F)(OC(F)(F)C(F)(F)C(F)(F)F)C(F)(F)F (centres undefined) | inactive | –
8 | OCC(F)(F)OC(F)(F)C(F)(F)OC(F)(F)CO | inactive | –
9 | O=C(O)C(F)(F)C(F)(F)C(=O)O | inactive | –
10 | O=C(O)C(F)(F)OC(F)(F)C(F)(F)OC(F)(F)F | inactive | –
11 | O=C(O)C=CC(F)(C(F)(F)F)C(F)(F)F | inactive | –
12 | OCC(F)(F)OC(F)(F)C(F)(F)OC(F)(F)C(F)(F)OC(F)(F)F | inactive | –
13 | O=S(=O)(F)C(F)(F)C(F)(F)C(F)(F)C(F)(F)C(F)(F)C(F)(F)C(F)(F)C(F)(F)F | inactive | –
14 | CC(O)C(F)(F)C(F)(F)F (centres undefined) | inactive | –
